Data on 10 molecules can be found in PubChem BioAssay (Tox21).

Assay [1] in a line: qHTS assay to identify small molecule agonists of the androgen receptor (AR) signaling pathway in the presence of an antagonist - cell viability counter screen (AID 1259379).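 Note: MDA-kb2 human breast cancer cells carrying an MMTV luciferase reporter; series mostly up to about 92 µM; nearly all actives have a fitted effect of over 25% in size.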 The essentials:
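Cytotoxicity is assessed by CellTiter-Fluor in MDA-kb2 cells carrying an MMTV-driven luciferase reporter. Cells receive 3.0uM nilutamide plus compounds at 15 concentrations and incubate 16 hr at 37C without CO2 before fluorescence reading.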
A general note: In qHTS, concentration-response curves come from the screen itself.

Assay [2] can be described thus: qHTS assay to identify small molecule agonists of the estrogen receptor beta (ER-beta) signaling pathway - cell viability counter screen (AID 1259380). Note: nearly all actives have a fitted effect of over 30% in size. The essentials: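 Cytotoxicity is measured in parallel with the reporter screen: after 16 hr compound exposure at 37C and a 2 hr LiveBLAzer step, CellTiter-Glo is added to the same ER-beta-UAS-bla HEK293T wells and luminescence read after 30 min.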

The nature of assay [3]: qHTS assay to identify small molecule antagonists of the estrogen receptor beta (ER-beta) signaling pathway - cell viability counter screen (AID 1259382).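 Note: HEK293T cells carrying ER-beta-UAS-bla reporter stimulated with estradiol; series mostly up to about 92 µM; nearly all actives have a fitted effect of over 55% in size.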 In a few lines:
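Cytotoxicity counter screen multiplexed with the beta-lactamase antagonist assay: GripTite HEK293T ER-beta-bla cells were treated 16 hr with test chemicals in the presence of 1nM 17-beta-estradiol, and viability was measured by CellTiter-Glo.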

The target of assay [4] is Estrogen receptor (Homo sapiens) (UniProt P03372). In words: qHTS assay to identify small molecule agonists of the estrogen receptor alpha (ER-alpha) signaling pathway in the presence of an antagonist (AID 1259383; calls by dose curve; note: top concentration of the series differs between compounds; nearly all actives have a fitted effect of over 15% in size). In a few lines: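 Agonist-mode confirmation in the presence of the ER antagonist ICI-182,780 at 10.0nM final. Breast-derived VM7Luc4E2 reporter cells were exposed to compounds for 22hr, and ERE-driven luciferase was quantified by luminescence.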
Sequence of Estrogen receptor (Homo sapiens) (P03372 whole entry, looked up): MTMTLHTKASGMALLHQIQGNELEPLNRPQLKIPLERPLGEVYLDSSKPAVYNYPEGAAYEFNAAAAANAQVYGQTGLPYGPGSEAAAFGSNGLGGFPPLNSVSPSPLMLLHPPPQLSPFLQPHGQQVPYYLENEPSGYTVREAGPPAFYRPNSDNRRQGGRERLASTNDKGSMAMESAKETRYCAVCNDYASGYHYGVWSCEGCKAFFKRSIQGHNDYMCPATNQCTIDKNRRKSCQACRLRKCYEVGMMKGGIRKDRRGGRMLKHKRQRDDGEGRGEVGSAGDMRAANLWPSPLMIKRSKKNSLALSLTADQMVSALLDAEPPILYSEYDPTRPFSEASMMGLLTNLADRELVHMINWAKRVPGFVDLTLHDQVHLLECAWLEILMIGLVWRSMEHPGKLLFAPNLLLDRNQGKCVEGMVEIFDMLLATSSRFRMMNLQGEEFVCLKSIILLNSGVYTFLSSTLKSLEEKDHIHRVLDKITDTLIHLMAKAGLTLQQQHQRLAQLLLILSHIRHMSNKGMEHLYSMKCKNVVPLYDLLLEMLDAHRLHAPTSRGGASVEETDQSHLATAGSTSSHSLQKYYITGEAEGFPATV

The nature of assay [5]: qHTS assay to identify small molecule agonists or antagonists of the thyroid stimulating hormone receptor (TSHR) signaling pathway - wild type cell line counter screen (AID 1259384; calls by dose curve). In a few lines:
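Wild-type Hek293 cells, 800/well, 18 h at 37C, then compound with Ro20-1724 for 30 min RT. cAMP by HTRF (cAMP-d2/anti-cAMP cryptate), 1 h RT, fluorescence read. 15 concentrations, triplicates.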

In assay [6] the target is Thyrotropin receptor (Homo sapiens) (UniProt P16473). Nature of the assay: qHTS assay to identify small molecule antagonists of the thyroid stimulating hormone receptor (TSHR) signaling pathway (AID 1259385; calls by dose curve; note: nearly all actives have a fitted effect of over 20% in size). The essentials:
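TSHR-HEK293 cells (800/well) plated 18 h, then compounds with Ro20-1724 and TSH at 1.5 ng/mL final, 30 min at room temperature. cAMP quantified by HTRF (cAMP-d2/anti-cAMP-cryptate, 1 h); 15 concentrations in triplicate.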

Assay [7] can be described thus: qHTS assay to identify small molecule agonists of the estrogen receptor alpha (ER-alpha) signaling pathway in the presence of an antagonist - cell viability counter screen (AID 1259386).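 Note: series mostly up to about 92 µM; cells exposed to compounds for 22 h at 37 °C before the viability read; nearly all actives have a fitted effect of over 30% in size.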 In a few lines: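 Cytotoxicity was measured in parallel with the ERE-luciferase agonist screen, in the same wells. The cells were VM7Luc4E2, which endogenously express ER-alpha, and treatment was with compounds plus 10.0nM ICI-182,780 for 22hr.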

Assay [8] has as its target Progesterone receptor (Homo sapiens) (UniProt P06401). In words: qHTS assay to identify small molecule agonists of the progesterone receptor (PR) signaling pathway (AID 1346784; calls by dose curve; note: nearly all actives have a fitted effect of over 30% in size; note: potency is the fitted concentration of half-maximal effect). In a few lines:
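PR-UAS-bla HEK 293T cells (beta-lactamase reporter under UAS) in 2% charcoal-stripped FBS, dosed with 23 nL compound after 6 hr, incubated 16hr at 37C. LiveBLAzer B/G FRET substrate added, fluorescence read after 2 hours.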

For assay [9] the target is unchanged. Nature of the assay: qHTS assay to identify small molecule antagonists of the progesterone receptor (PR) signaling pathway (AID 1346795; active = well fitted inhibition curve with a large enough effect in the signal ratio in the repeat runs, not every such curve was filed as active; the % refers to the signal ratio). The essentials:
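PR-UAS-bla HEK293T cells with beta-lactamase reporter under UAS control, in 2% charcoal-stripped FBS, treated with compounds plus 1 nM promegestone (R5020, final) for 16 hr at 37C. Read-out: FRET beta-lactamase substrate fluorescence after 2 hr at room temperature.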

Assay [10] is described as follows: qHTS assay to identify small molecule antagonists of the TGF-beta/Smad signaling pathway - cell viability counter screen (AID 1346824). Note: nearly all actives have a fitted effect of over 50% in size. The essentials:
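SBE-bla HEK 293T cells, incubated overnight, then compound plus 0.25 ng/mL TGF-beta1 (stock added) for 5 hr at 37 C. Viability was read in the same wells by CellTiter-Glo luminescence after 30 min at room temperature.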

Assay [11] can be described thus: qHTS assay to identify small molecule agonists of the TGF-beta/Smad signaling pathway - cell viability counter screen (AID 1346829). Note: top concentration of the series differs between compounds; nearly all actives have a fitted effect of over 45% in size. In a few lines: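 Compound-treated SBE-bla HEK 293T cells (5 hr, 37 C) were assessed for viability with CellTiter-Glo in parallel with the reporter read.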
A short description of assay [12]: qHTS assay to identify small molecule agonists of the TGF-beta/Smad signaling pathway (AID 1346859; active = well fitted activation curve with a large enough effect in the signal ratio in the repeat runs, not every such curve was filed as active; the % refers to the signal ratio; note: series mostly up to about 77 µM). In a few lines:
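SBE-bla HEK293T cells plated overnight, then compound exposure for 5 h at 37 C. Beta-lactamase reporter read with LiveBLAzer B/G FRET substrate after 2 h at room temperature, fluorescence at 405 nm excitation, 460/530 nm emission.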

In assay [13] the target is Thyrotropin-releasing hormone receptor (Homo sapiens) (UniProt P34981). Nature of the assay: qHTS assay to identify small molecule antagonists of the thyrotropin-releasing hormone receptor (TRHR) signaling pathway (AID 1346877; active = well fitted inhibition curve with a large enough effect in the repeat runs, not every such curve was filed as active; note: series mostly up to about 51 µM). The essentials:
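Antagonism is measured as suppression of the calcium response to 1 nM TRH in TRHR-HEK293 cells that have been dye-loaded for 2 h at 37 °C after overnight plating. Each compound is tested at 15 concentrations in triplicate.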

Assay [14] shares this target. Nature of the assay: qHTS assay to identify small molecule agonists of the thyrotropin-releasing hormone receptor (TRHR) signaling pathway (AID 1346891; calls by dose curve; note: series mostly up to about 58 µM). In a few lines:
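HEK293 cells expressing TRHR plated 18 h at 37 C/5% CO2, calcium dye-loaded 2 h at 37 C, then compound added (agonist mode); kinetic calcium fluorescence read 3 min at 1 s intervals; 15 concentrations in triplicate.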

Assay [15] is described as follows: Human pregnane X receptor (PXR) small molecule agonists, qHTS cell viability counter screen (AID 1346977). Note: nearly all actives have a fitted effect of over 50% in size. The essentials:
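PXR-Luc HepG2 cells (2,000/well, 5% charcoal-stripped FBS) preincubated 5 hr, then exposed to compounds 24 hr at 37 C. Viability read in the same wells by CellTiter-Fluor fluorescence, reagent added at 23 hr, 1 hr incubation.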

The nature of assay [16]: qHTS assay to identify small molecule antagonists of the progesterone receptor (PR) signaling pathway - cell viability counter screen (AID 1346798). Note: series mostly up to about 92 µM; nearly all actives have a fitted effect of over 50% in size. The essentials: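 PR-UAS-bla HEK293T cells, 3,000/well in 2% charcoal-stripped FBS medium, dosed with compounds plus R5020 agonist and incubated 16 h at 37C. Viability then measured in the same wells by CellTiter-Glo luminescence after 30 min at RT.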

A short description of assay [17]: qHTS assay to identify small molecule agonists of the progesterone receptor (PR) signaling pathway - cell viability counter screen (AID 1346799; calls by dose curve; note: nearly all actives have a fitted effect of over 45% in size). The essentials: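 Counter screen in the PR-UAS-bla HEK293T wells (2% charcoal-stripped FBS, 16 h compound exposure at 37 C) after the bla read. CellTiter-Glo added, 30 min at room temperature, luminescence read as cell viability.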

Each structure is given as a SMILES string. A number with no mark means an inactive call. Records with an inconclusive call do not appear. Calls of active or inactive are those of the source. Unless noted, calls come from the whole dose curve; as a rule, active = well fitted curve in the direction sought with a large enough effect in the repeat runs; inconclusive = weak or mixed curves; inactive = no such curve, though single readings can be large; an effect the other way counts as inactive or inconclusive.
% is set by controls: 0 for no effect and ±100 for the full control effect.

Sequence of Thyrotropin receptor (Homo sapiens) (P16473 whole entry, looked up): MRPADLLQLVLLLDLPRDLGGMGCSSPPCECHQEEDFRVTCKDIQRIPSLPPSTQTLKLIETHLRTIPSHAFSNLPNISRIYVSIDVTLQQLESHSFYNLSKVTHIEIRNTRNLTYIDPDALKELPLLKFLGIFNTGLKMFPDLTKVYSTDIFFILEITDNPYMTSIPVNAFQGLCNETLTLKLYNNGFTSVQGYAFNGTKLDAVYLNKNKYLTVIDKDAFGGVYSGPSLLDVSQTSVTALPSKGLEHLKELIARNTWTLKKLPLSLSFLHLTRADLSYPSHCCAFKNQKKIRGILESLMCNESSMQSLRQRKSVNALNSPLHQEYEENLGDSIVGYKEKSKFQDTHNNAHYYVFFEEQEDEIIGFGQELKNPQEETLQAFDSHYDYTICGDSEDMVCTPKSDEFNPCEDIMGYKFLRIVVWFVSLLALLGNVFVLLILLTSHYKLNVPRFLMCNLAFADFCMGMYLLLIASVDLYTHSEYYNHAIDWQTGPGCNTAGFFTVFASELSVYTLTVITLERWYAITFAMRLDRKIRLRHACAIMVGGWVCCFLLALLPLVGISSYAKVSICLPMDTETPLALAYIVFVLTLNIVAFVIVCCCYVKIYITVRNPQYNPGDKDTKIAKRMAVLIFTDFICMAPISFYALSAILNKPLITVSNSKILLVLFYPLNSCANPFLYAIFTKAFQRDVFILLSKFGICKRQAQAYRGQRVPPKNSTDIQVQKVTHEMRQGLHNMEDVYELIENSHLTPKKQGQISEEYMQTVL
Sequence of Progesterone receptor (Homo sapiens) (P06401 whole entry, looked up): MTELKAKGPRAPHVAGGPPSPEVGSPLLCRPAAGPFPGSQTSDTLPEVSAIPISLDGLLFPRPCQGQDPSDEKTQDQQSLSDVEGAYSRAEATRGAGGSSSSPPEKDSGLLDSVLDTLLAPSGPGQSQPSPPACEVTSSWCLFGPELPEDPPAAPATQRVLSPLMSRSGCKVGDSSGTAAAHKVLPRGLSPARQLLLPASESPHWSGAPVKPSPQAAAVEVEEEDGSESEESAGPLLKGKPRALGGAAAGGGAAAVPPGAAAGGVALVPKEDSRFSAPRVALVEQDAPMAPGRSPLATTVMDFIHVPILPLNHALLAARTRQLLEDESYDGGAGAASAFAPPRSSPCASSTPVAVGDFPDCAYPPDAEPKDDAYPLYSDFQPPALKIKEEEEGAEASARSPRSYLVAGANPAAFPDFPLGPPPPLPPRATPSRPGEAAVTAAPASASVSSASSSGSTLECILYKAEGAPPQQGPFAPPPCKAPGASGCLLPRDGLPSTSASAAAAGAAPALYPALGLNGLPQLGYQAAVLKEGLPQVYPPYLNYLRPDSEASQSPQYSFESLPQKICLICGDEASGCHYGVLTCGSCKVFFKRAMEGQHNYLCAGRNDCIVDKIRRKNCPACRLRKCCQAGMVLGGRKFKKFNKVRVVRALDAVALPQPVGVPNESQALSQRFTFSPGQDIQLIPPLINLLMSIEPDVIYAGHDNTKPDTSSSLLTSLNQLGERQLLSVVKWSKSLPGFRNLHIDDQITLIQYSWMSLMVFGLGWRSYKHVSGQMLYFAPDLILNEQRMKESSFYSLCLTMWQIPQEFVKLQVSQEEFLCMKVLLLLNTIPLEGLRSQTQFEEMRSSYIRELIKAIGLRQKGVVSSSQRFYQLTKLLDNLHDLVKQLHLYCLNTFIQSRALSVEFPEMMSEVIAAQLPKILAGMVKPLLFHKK
Sequence of Thyrotropin-releasing hormone receptor (Homo sapiens) (P34981 whole entry, looked up): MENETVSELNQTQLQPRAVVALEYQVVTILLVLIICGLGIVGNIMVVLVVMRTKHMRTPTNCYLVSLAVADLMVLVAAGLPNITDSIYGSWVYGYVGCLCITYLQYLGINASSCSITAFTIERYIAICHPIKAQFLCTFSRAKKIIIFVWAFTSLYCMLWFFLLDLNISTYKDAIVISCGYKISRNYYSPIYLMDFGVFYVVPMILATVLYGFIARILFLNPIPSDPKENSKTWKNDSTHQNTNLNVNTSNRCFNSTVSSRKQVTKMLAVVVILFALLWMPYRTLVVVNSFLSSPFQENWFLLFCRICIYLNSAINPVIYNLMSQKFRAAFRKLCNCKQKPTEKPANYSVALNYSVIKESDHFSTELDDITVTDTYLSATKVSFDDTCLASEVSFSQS

`CCC1C(=O)OCC1Cc1cncn1C` (stereo not drawn): the Potency result in assay [1], in assay [2], in assay [7], in assay [8], in assay [9] and in [14] was “inactive” in each case. Besides, in assay [15], the Potency entry was “inactive”. In addition, the molecule was classed as inactive in assay [3], in assay [4], in [5], in [6], in assay [10] and in assay [11]. Further, the call in [12] and in assay [13] was inactive.

In the case of `CC12CCC(C(=O)C1=O)C2(C)C` (stereo not drawn), the Potency result in assay [1], in assay [2], in assay [7], in [8], in assay [9] and in assay [16] was “inactive” each time. In addition, the Potency result in assay [17], in assay [14] and in assay [15] was “inactive” throughout. The outcome in [3], in [10], in [12] and in assay [13] was inactive.

Take `CC(C(=O)O)c1cccc(Oc2ccccc2)c1` (stereo not drawn): the Potency result in [1], in assay [2], in assay [7], in assay [8], in assay [9] and in [16] was “inactive” throughout. The Potency result in [17], in assay [14] and in assay [15] was “inactive” in each case. For the same molecule, the molecule was called inactive in [3], in assay [10], in [11], in assay [12] and in assay [13].

On to `C[N+](C)(C)CCCCCCCCCC[N+](C)(C)C`, for which the Potency result in assay [1], in assay [7], in [16], in assay [17] and in [15] was “inactive” each time. Besides, the call in assay [3], in assay [4], in assay [5], in assay [6], in assay [10] and in assay [11] was inactive. Also, the molecule was classed as inactive in assay [12].

With `CO[C@@]1(NC(=O)C(C(=O)O)c2ccc(O)cc2)C(=O)N2C(C(=O)O)=C(CSc3nnnn3C)CO[C@@H]21` (stereo partly drawn), the Potency entry in assay [1], in [7], in assay [8], in assay [9], in [17] and in assay [14] was “inactive” throughout. Moreover, the Potency entry in assay [15] was “inactive”. Further, the molecule was called inactive in assay [3], in assay [4], in assay [5], in [6], in assay [10] and in assay [11]. The call in [12] and in [13] was inactive.

`C[N+]1(CC2COC(c3ccccc3)(c3ccccc3)O2)CCCCC1` (stereo not drawn): the activity change, negative = cytotoxicity in assay [1] was 4% [at 19 µM]; in assay [2], 12% [at 19 µM]; in assay [3], 0.56% [at 19 µM]; in assay [7] it was 7.11% [at 19 µM]; in [17], -1.98% [at 19 µM]; in assay [11] it was -19% [at 15.8 µM]. Moreover, the activity change, negative = cytotoxicity in assay [15] was -0.185% [at 19 µM]. Besides, in assay [9], the activity change, negative = inhibition was 3.69% [at 18.9 µM]. Further, the viability change, negative = cytotoxic in assay [10] was 7.39% [at 15.8 µM]. Moreover, the activation in assay [12] is 1.32% [at 15.8 µM]; in assay [14], 10.8% [at 11.8 µM]. In addition, the activity, negative = inhibition in assay [13] was 1.31% [at 10.5 µM].

Regarding `CCCc1nn(C)c2c(=O)[nH]c(-c3cc(S(=O)(=O)N4CCN(C)CC4)ccc3OCC)nc12`, the Potency result in [1], in assay [7], in assay [9], in assay [16], in [17] and in assay [14] was “inactive” each time. In assay [15], the Potency entry was “inactive”. The result in assay [3], in assay [5], in [6], in [10], in [11] and in assay [12] was inactive. Further, in assay [13], the call was inactive. In addition, the Potency in [8] is 13.3 µM (active).

Turning to `CCCC(C)C(=O)OCC` (stereo not drawn), the Potency entry in assay [1], in [7], in assay [8], in [9], in assay [16] and in assay [17] was “inactive” throughout. In addition, the Potency entry in [14] and in assay [15] was “inactive” in each case. Moreover, the result in assay [3], in [4], in assay [6], in assay [10], in assay [11] and in assay [12] was inactive. For the same molecule, the result in assay [13] was inactive.

With `Clc1cc(Cl)c(Cl)nc1Cl`, the Potency entry in [1], in assay [2], in assay [8], in [16], in assay [17] and in [14] was “inactive” in each case. Also, the Potency entry in [15] is “inactive”. Besides, the call in assay [3], in assay [6], in assay [10], in [12] and in [13] was inactive.

For the molecule `O=C(O)c1cc(C(=O)O)cc(C(=O)O)c1`, the Potency entry in assay [1], in assay [7], in assay [8], in assay [9], in [16] and in assay [17] was “inactive” throughout. The Potency entry in assay [14] and in assay [15] was “inactive” in each case. In addition, the molecule was called inactive in assay [3], in [4], in assay [6], in assay [10], in [11] and in [12]. Further, in assay [13], the outcome was inactive.
